In PubChem BioAssay (Tox21):
Records with an inconclusive call do not appear. Entries that show only a call come without a potency. More than one record can exist for a structure, and the calls need not agree. Activity calls are given as the source filed them. Unless noted, calls come from the whole dose curve.

Test system: not listed separately
Assay: p53 small molecule agonists, cell-based qHTS assay (AID 1963582; active = well fitted activation curve with a large enough effect in the signal ratio in the repeat runs, not every such curve was filed as active; the % refers to the signal ratio)
Settings: HCT-116 p53RE-bla reporter, beta-lactamase FRET ratio, 16 h; series mostly up to 66 µM
In short: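 Read-out is beta-lactamase FRET fluorescence after 2 h at room temperature with LiveBLAzer B/G substrate. p53 response element-bla cells were treated 16 h at 37 C with compounds in DMSO, added 5 h after seeding.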

SMILES	Potency
Nc1nc(N)c(N)c(N)n1	inactive
COC(=O)C(C)N(C(=O)c1ccco1)c1c(C)cccc1C (stereo not given)	inactive
O=c1ssc(Cl)c1Cl	inactive
CC(C)(C)C(O)/C(=C\c1ccc(Cl)cc1Cl)n1cncn1 (stereo not given)	inactive
NC1CCC(CC2CCC(N)CC2)CC1 (stereo not given)	inactive
CCCN(CC1CC1)c1c([N+](=O)[O-])cc(C(F)(F)F)cc1[N+](=O)[O-]	inactive
OCC(c1ccc(Cl)cc1)c1ccc(Cl)cc1	inactive
CC(C)C1CCC(Cc2ccc(Cl)cc2)C1(O)Cn1cncn1 (stereo not given)	inactive
O=C(N[C@H](c1ccccc1)[C@@H]1CN2CCC1CC2)c1c(Cl)ccc(C(F)(F)F)c1Cl	inactive
Cc1cc(C2CC2)nc(Nc2ccccc2)n1	inactive
O=NN1CCNCC1	inactive
CC(C)(c1ccccc1)c1ccc(O)cc1	inactive
Brc1ccc(Oc2ccc(Br)cc2Br)c(Br)c1	inactive
CCOC(=O)CCN(SN(C)C(=O)Oc1cccc2c1OC(C)(C)C2)C(C)C	inactive

Biological target: 5-hydroxytryptamine receptor 2A (Homo sapiens) (UniProt P28223)
Sequence (P28223 whole entry, looked up): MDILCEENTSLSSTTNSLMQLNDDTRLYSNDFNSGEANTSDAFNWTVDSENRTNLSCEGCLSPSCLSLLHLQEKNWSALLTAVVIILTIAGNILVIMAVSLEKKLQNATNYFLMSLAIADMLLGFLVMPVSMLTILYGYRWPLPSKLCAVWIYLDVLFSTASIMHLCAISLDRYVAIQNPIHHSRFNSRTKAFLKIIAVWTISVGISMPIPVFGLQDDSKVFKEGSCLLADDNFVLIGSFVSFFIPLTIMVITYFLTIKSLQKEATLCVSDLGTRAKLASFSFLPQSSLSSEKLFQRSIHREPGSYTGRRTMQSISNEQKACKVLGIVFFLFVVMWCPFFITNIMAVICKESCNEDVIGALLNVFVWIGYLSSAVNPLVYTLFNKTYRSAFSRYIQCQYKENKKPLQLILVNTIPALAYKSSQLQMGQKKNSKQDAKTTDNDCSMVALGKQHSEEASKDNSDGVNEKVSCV
Assay: 5-hydroxytryptamine receptor 2A (HTR2A) small molecule antagonists, cell-based qHTS assay (AID 1963586); note: nearly all actives have a fitted effect of over 45% in size; note: potency is the fitted concentration of half-maximal effect
Settings: HTR2A-CHO cells, DOI-induced calcium flux, fluorescence; series mostly up to 61.5 µM
In short: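 CHO cells stably expressing human HTR2A were plated for 18 h at 37 C, then loaded with calcium dye for 1 h. Compounds were preincubated 5 min at room temperature before DOI (4 nM solution) was added. Kinetic fluorescence was read for 3 min.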

SMILES	Potency
Nc1nc(N)c(N)c(N)n1	inactive
CCCCCCCc1ccc(O)cc1	inactive
CCOP(=O)(OCC)Oc1nc(Cl)c(Cl)cc1Cl	inactive
O=c1ssc(Cl)c1Cl	inactive
CCCN(CCC)c1c([N+](=O)[O-])cc(C(F)(F)F)cc1[N+](=O)[O-]	inactive
CNC(=O)N(C)c1nc2ccccc2s1	inactive
CC(C)(O)c1cnn2c(-c3ccc(F)c(-c4c(F)cccc4C#N)c3)cnc2n1	inactive
CCOc1cc(C(C)(C)C)ccc1C1COC(c2c(F)cccc2F)=N1 (stereo not given)	inactive
CC(C)(C)C(O)/C(=C\c1ccc(Cl)cc1Cl)n1cncn1 (stereo not given)	inactive
NC1CCC(CC2CCC(N)CC2)CC1 (stereo not given)	inactive
O=[N+]([O-])c1ccc(Oc2ccc(C(F)(F)F)cc2[N+](=O)[O-])cc1	inactive
CCCN(CC1CC1)c1c([N+](=O)[O-])cc(C(F)(F)F)cc1[N+](=O)[O-]	inactive
OCC(c1ccc(Cl)cc1)c1ccc(Cl)cc1	7.48 µM (active)
CC(C)C1CCC(Cc2ccc(Cl)cc2)C1(O)Cn1cncn1 (stereo not given)	37.1 µM (active)
COC(C)(C)CCC[C@H](C)C/C=C/C(C)=C/C(=O)OC(C)C	inactive
CCCSP(=S)(OCC)Oc1ccc(Cl)cc1Cl (stereo not given)	inactive

SMILES	Potency
O=C(N[C@H](c1ccccc1)[C@@H]1CN2CCC1CC2)c1c(Cl)ccc(C(F)(F)F)c1Cl	inactive
c1cc(OCC2CO2)ccc1Cc1ccc(OCC2CO2)cc1 (stereo not given)	inactive
Cc1cc(C2CC2)nc(Nc2ccccc2)n1	inactive
NNC(N)=O	inactive
CN1CCc2cc3c(cc2C1O)OCO3 (stereo not given)	inactive
Fc1ccc(Oc2ccnc3cc(Cl)cc(Cl)c23)cc1	inactive
O=NN1CCNCC1	inactive
CCC1(CC)C(=O)N=C(O)NC1=O	inactive
CCCCN(CCCC)C(=S)S	inactive
NS(=O)(=O)C(F)(F)C(F)(F)C(F)(F)C(F)(F)C(F)(F)C(F)(F)C(F)(F)C(F)(F)F	inactive
CCOP(=S)(Oc1ccc([N+](=O)[O-])cc1)c1ccccc1 (stereo not given)	inactive
OC(c1ccc(Cl)cc1)(c1ccc(Cl)cc1)C(Cl)(Cl)Cl	inactive
CC(C)(c1ccccc1)c1ccc(O)cc1	33.2 µM (active) and inactive
Brc1ccc(Oc2ccc(Br)cc2Br)c(Br)c1	inactive
CCOC(=O)CCN(SN(C)C(=O)Oc1cccc2c1OC(C)(C)C2)C(C)C	inactive
